Screening data: PubChem, several laboratories
Calb FLC: C. albicans growth inhibition with fluconazole, primary screen, CaCi-2 strain, Alamar Blue fluorescence. C. albicans CaCi-2 (fluconazole-resistant clinical isolate) + fluconazole, 48 h. growth inhibition, % (no concentration beside the values). hit rate 0.57% among 300,000. AID 1979, 2009;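 active means growth inhibition above about 58% in most replicates, limit read from the data, passing the limit was not always enough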;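 further: all wells also contain fluconazole at 8 µg/ml as a sub-toxic cotreatment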
MPTP inh: mitochondrial permeability transition pore inhibitors, primary screen, biochemical, isolated mouse mitochondria, absorbance. Ca2+ swelling absorbance, 30 min. inhibition, % at 10 µM. hit rate 1.4% among 360,000. AID 602449, 2012;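 active means inhibition of 50% or more, scaled per plate between neutral and stimulator controls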
CSC inhib: cancer stem cell viability inhibitors, primary screen, luminescence; cancer stem cell-like cells viability; inhibition, % at 7.5 µM; hit rate 1.1% among 300,000; AID 2717, 2010; in the data active means inhibition above about 75%; tested in HMLE shEcad cells
Mdm2-MdmX inh: inhibitors of human Mdm2-MdmX association, primary screen, cell-based, luminescence, split luciferase, SaOS-2, uHTS | SaOS-2 split-luciferase Mdm2/MdmX complementation | inhibition, % at 8 µM | hit rate 3% among 330,000 | AID 485346, 2010;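 active means inhibition of at least 50% at 8 µM in the primary screen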
Target sequence (O15151 whole entry, looked up): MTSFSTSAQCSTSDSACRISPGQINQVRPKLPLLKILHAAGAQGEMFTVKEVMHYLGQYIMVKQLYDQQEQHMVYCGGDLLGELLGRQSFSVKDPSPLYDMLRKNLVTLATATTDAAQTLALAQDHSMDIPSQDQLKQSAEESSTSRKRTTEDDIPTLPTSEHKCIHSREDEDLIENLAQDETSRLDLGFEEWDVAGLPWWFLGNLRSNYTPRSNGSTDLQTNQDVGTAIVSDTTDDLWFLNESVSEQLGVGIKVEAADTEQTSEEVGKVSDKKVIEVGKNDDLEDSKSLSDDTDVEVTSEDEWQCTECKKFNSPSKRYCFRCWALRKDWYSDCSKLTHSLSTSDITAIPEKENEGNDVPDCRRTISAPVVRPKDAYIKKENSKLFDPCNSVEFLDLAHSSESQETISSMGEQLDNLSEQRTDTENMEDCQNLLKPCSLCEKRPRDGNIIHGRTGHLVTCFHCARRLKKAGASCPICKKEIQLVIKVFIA
Target sequence (Q00987 whole entry, looked up): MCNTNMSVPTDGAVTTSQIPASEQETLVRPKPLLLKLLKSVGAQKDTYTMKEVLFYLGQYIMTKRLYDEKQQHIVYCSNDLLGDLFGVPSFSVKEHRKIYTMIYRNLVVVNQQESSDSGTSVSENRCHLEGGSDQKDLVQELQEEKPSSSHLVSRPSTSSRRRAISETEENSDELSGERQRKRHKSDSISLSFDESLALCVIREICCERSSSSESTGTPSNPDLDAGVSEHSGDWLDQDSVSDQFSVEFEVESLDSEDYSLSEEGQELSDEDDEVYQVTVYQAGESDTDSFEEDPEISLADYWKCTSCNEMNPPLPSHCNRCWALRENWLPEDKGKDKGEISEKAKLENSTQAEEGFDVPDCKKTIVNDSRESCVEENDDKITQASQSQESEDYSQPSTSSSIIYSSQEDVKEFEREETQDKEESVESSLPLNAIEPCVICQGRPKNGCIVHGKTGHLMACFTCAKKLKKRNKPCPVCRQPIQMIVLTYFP
Beta apoptosis: inhibitors of cytokine-induced beta cell apoptosis, primary screen, luminescence; AID 435005, 2010; protection from apoptosis, % (test concentration not listed); hit rate 0.8% among 300,000; INS-1E cytokine-induced death, ATP luminescence, 48 h; percent of positive-control rescue, neutral wells zero;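 active means Every replicate reaches about 75%, or at least half do and their mean reaches it too, limit read from the data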;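 further: higher means more ATP so stronger rescue from cytokine killing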
Rh123 counter: fluorescence retest of MPTP screen hits in isolated mitochondria, single concentration | shares compounds with MPTP inh | AID 624504, 2012 | inhibition, % at 10 µM | membrane potential, Rhodamine 123 fluorescence | hit rate 78% among 5,000; in the data active means inhibition above about 22%
MPTP abs DR: mitochondrial permeability transition pore inhibitors, dose response, biochemical, absorbance, uHTS hits; shares compounds with MPTP inh; isolated mitochondria swelling; IC50, µM; hit rate 58% among 780; AID 651561, 2012; in the data active means IC50 below about 20 µM
MPTP counter DR: fluorescent counter-screen in isolated mitochondria, dose response, counter-screen for MPTP inhibitor project, biochemical, fluorescence, uHTS hits; isolated mitochondria counterscreen, fluorescence read-out; shares compounds with MPTP inh; hit rate 49% among 780; IC50, µM; in the data active means IC50 below about 80 µM
Large screens that a line does not name were inactive (follow-up assays come after a bar, where shown). Compounds with a hit are over-represented: about 4.8% of the library has one in this group of screens.

Cc1nc2ccccc2nc1SCC(=O)c1ccccc1	MPTP inh 75.3 | Rh123 counter 70.9
CC(C)(C)C(=O)COC(=O)C1=NN(c2ccccc2)C(=O)CC1	none
Fc1cccc(-c2cncc(N3CCN(CCN4CCCC4)CC3)n2)c1	none (no result: Calb FLC, CSC inhib, Mdm2-MdmX inh, Beta apoptosis)
CN(C)c1ccc(C=c2c3ccccc3n3c2c2c([n+]3C)CCCC2)cc1	MPTP inh 65 (no result: Calb FLC, CSC inhib, Mdm2-MdmX inh, Beta apoptosis) | Rh123 counter 76
COCCNc1nc(NCCCN2CCCC2=O)c2sccc2n1	none (no result: Calb FLC, CSC inhib, Mdm2-MdmX inh, Beta apoptosis)
CCOC(=O)NCCOC(=O)Nc1ccc(Cl)cc1	none
Clc1ccc(C(c2ccccc2Cl)C(Cl)Cl)cc1 (stereo not given)	MPTP inh 61, CSC inhib 98 (no result: Calb FLC, Beta apoptosis) | Rh123 counter inactive | MPTP abs DR inactive | MPTP counter DR inactive
CN1C(=O)/C(=C\c2ccccc2OCc2ccccc2)SC1=S	none
Cc1ccc(-c2noc(CCC(=O)NC3CCN(Cc4ccccc4)CC3)n2)cc1	MPTP inh 72 (no result: CSC inhib, Mdm2-MdmX inh, Beta apoptosis) | Rh123 counter inactive | MPTP abs DR inactive | MPTP counter DR 34
Cc1cn([C@H]2C[C@H](O)[C@@H](/C=C/C(=O)NCc3ccco3)O2)c(=O)[nH]c1=O	none (no result: Calb FLC, CSC inhib, Mdm2-MdmX inh, Beta apoptosis)
NC(=O)c1ccc(C(=O)N/N=C(/Cc2ccccc2)c2ccccc2)cc1	none
CC(Cc1cccs1)NC(=S)Nc1ccc(Cl)cc1 (stereo not given)	MPTP inh 83 | Rh123 counter 95
Cc1c(C(N)=O)cc([N+](=O)[O-])cc1[N+](=O)[O-]	none (no result: Calb FLC, CSC inhib, Mdm2-MdmX inh, Beta apoptosis)
O=C1/C(=C/c2ccncc2)SC(=S)N1Nc1ccccc1	none
CSc1ccccc1NC(=O)Nc1ccc(F)c(Cl)c1	MPTP inh 93 | Rh123 counter 75
O=C(CSC1=NCCS1)Nc1ccc2ccccc2c1	none
CC1Cc2ccccc2N1CC(=O)Nc1cc(S(=O)(=O)N2CCOCC2)ccc1Cl (stereo not given)	none (no result: Calb FLC, CSC inhib, Mdm2-MdmX inh, Beta apoptosis)
Cc1cc(C(=O)CSc2nnc(-c3ccc4c(c3)OCO4)o2)c(C)n1-c1ccc(F)cc1	MPTP inh 94.4 | Rh123 counter 41.9
CN1CCN(C2=Cc3ccccc3Sc3cc(F)ccc32)CC1	MPTP inh 98 | Rh123 counter inactive
CCCNC(=O)c1ccc2c(=O)c(O)c(C)[nH]c2c1	none
O=C(CCNc1ccc(Cc2ccncc2)cc1)c1ccc([N+](=O)[O-])cc1	MPTP inh 75 | Rh123 counter 68
COCCCn1cc(CN2CC(N3CCN(Cc4ccccc4F)CC3)CS2(=O)=O)nn1 (stereo not given)	none (no result: Calb FLC, CSC inhib, Mdm2-MdmX inh, Beta apoptosis)
C#CCOCCOCCOCCNc1nc(N2CCN(C(=O)[C@H](CCCCN)n3cc(CN)nn3)CC2)nc(N2CCN(C(=O)[C@H](CCCCN)n3cc([C@@H](N)[C@H](C)CC)nn3)CC2)n1	MPTP inh 88 (no result: Calb FLC) | Rh123 counter inactive | MPTP abs DR 6.4 | MPTP counter DR 65
Cc1ccc(NC(=O)CSc2ccccc2NC(=O)c2ccccc2Cl)cc1Cl	MPTP inh 90.0 | Rh123 counter 87.2
CCC(C)[C@@H](NC(=O)OC(C)(C)C)c1nnc(S(=O)(=O)Cc2cccc(C)c2)o1 (stereo not given in full)	MPTP inh 91 (no result: CSC inhib, Mdm2-MdmX inh, Beta apoptosis) | Rh123 counter inactive
CCOC(=O)c1ccc(NC(=O)COC)cc1	none
Nc1nnc(CC(=O)N/N=C/c2cc([N+](=O)[O-])cc(Br)c2O)s1	MPTP inh 53 (no result: Calb FLC) | Rh123 counter inactive
Cc1nc2cc(NC(=O)c3ccc(Cl)cc3)ccc2n1C	none
CC(C)CC(=O)Nc1ncc([N+](=O)[O-])s1	MPTP inh 67 | Rh123 counter 56
COc1ccc(Cn2c(=O)oc3ccc(C)cc32)cc1OC	MPTP inh 72 | Rh123 counter 35
Cc1ccccc1N(CC(=O)N1CCN(Cc2ccccc2)CC1)S(C)(=O)=O	none (no result: Calb FLC, CSC inhib, Mdm2-MdmX inh, Beta apoptosis)
Cc1ccc(S(=O)(=O)N2CCN(C(=O)C(Cc3ccccc3)NC(=O)c3ccccc3)CC2)cc1 (stereo not given)	none (no result: Calb FLC, CSC inhib)
